S1P4 agonist: activates the human S1P4 receptor. actives 0.35% (n = 220,000). AID 1509. S1P4-expressing cell line, agonist reporter assay. activation, % at 4.98 µM; in the data active = activation above about 11%
GALR2 antag: antagonists of human galanin receptor 2 (GALR2); GALR2-expressing cells, antagonist mode; inhibition, % at 4 µM; actives 0.39% (n = 140,000); in the data active = inhibition above about 27%;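 also: cells stimulated with galanin 1-16 at roughly its EC80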
S1P3 antag: blocks the human S1P3 receptor. Q99500. CHO S1P3 NFAT-BLA reporter, FRET fluorescence, antagonist mode. inhibition, % at 4.98 µM. actives 0.27% (n = 170,000). AID 485;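 active = inhibition above the plate cutoff, the mean inhibition of test wells on that plate plus 3 SD, cut at about 28% in these data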;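 also: cells challenged with S1P at its EC80 of 0.8 µM; blue over green emission ratio from cleaved BLA substrate after 4 h stimulation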
Target sequence (Q99500 whole entry, looked up): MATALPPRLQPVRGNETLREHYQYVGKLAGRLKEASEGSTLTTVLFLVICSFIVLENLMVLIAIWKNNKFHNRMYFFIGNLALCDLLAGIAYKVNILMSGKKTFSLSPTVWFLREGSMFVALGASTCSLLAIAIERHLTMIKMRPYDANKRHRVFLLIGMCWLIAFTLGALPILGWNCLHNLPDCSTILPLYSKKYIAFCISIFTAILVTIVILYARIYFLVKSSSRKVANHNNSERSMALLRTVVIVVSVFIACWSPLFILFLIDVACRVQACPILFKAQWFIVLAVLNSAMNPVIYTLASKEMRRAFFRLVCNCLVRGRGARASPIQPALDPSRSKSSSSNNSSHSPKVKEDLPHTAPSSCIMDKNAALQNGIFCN
GALR2 ag: GALR2 (human) receptor agonism; activation, % (concentration not given with the values); actives 0.48% (n = 140,000); GALR2-expressing cells, agonist activation read-out; in the data active = activation above about 5%, passing the limit was not always enough
S1P4 antag: antagonists of human S1P4 receptor. O95977. S1P4-expressing cells, antagonist mode, reporter read-out. inhibition, % at 4.98 µM. actives 0.26% (n = 220,000). AID 1510; in the data active = inhibition above about 29%
S1P4 antag cf: confirmation of human S1P4 receptor antagonists; S1P4-expressing cell line, antagonist mode, reporter read-out; AID 1524; shares compounds with S1P4 antag; inhibition, % at 4.98 µM; actives 71% (n = 520); in the data active = inhibition above about 30%
S1P1 antag: counter-screen for S1P4 antagonists: antagonists of human S1P1; cell-based S1P1 antagonist counterscreen, inhibition; actives 37% (n = 520); inhibition, % at 4.98 µM; shares compounds with S1P4 antag; AID 1564; in the data active = inhibition above about 40%;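 also: receptor stimulated with S1P near its EC80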
Hits are given with their value. The list is not random: actives were taken first. Their share in the collection is about 1.3%.

Screening CCCc1nc2ccccc2c(C(=O)OCC(=O)NCc2ccc3c(c2)OCO3)c1CC returned S1P4 agonist inactive, GALR2 antag inactive, S1P3 antag inactive, GALR2 ag inactive and S1P4 antag inactive.
Cc1cccc(CS(=O)(=O)c2nnc([C@H](Cc3ccccc3)NC(=O)OC(C)(C)C)o2)c1 was read as S1P4 agonist inactive, GALR2 antag inactive, GALR2 ag inactive, S1P4 antag 88, S1P4 antag cf 93 and S1P1 antag inactive.
For Cn1c(N)c(S(=O)(=O)N2CCN(c3ccccc3)CC2)c(=O)n(C)c1=O the results were S1P4 agonist inactive, S1P3 antag inactive and S1P4 antag inactive.
For CCOc1ccc(CN2CCN(CC(O)Cn3c4ccccc4c4ccccc43)CC2)cc1 (stereo not drawn) the results were S1P4 agonist inactive, GALR2 antag inactive, S1P3 antag inactive, GALR2 ag inactive, S1P4 antag 42, S1P4 antag cf 71 and S1P1 antag 83.
`COc1ccc(/C=c2/sc3n(c2=O)C(c2ccccc2OC)C2=C(N=3)c3ccccc3CC2)cc1O` (stereo not drawn) gave S1P4 agonist inactive, GALR2 antag inactive, GALR2 ag inactive, S1P4 antag 33, S1P4 antag cf 78 and S1P1 antag 70.
`S=c1[nH]nc(-c2cc(-c3ccccc3)n[nH]2)n1/N=C/C(Br)=C/c1ccccc1` gave S1P4 agonist inactive, S1P3 antag inactive, S1P4 antag 34.8, S1P4 antag cf 66.2 and S1P1 antag inactive.
`Cc1nc2c(=O)n(C)c(=O)n(C)c2nc1Cl` gave S1P4 agonist inactive, GALR2 antag inactive, S1P3 antag inactive, GALR2 ag inactive, S1P4 antag 49, S1P4 antag cf 94 and S1P1 antag 51.
Screening N#Cc1cn(CCOc2ccccc2F)c2ccccc12 returned S1P4 agonist inactive, GALR2 antag inactive, S1P3 antag inactive, GALR2 ag inactive, S1P4 antag 37, S1P4 antag cf inactive and S1P1 antag inactive.
Screening Cc1ccc2c(C)c(C(=O)Nc3c(C)n(C)n(-c4ccccc4)c3=O)oc2c1C returned S1P4 agonist inactive, GALR2 antag inactive, S1P3 antag inactive, GALR2 ag inactive, S1P4 antag 29.1, S1P4 antag cf 61.4 and S1P1 antag inactive.
Screening CCCC(=O)N1CCN(c2ccc(NC(=O)c3ccc([N+](=O)[O-])o3)cc2)CC1 returned S1P4 agonist inactive, S1P3 antag inactive, S1P4 antag 78, S1P4 antag cf 101 and S1P1 antag 84.
`CS(=O)(=O)c1ncc(Cl)c(C(=O)Nc2ccc(N3CCOCC3)cc2)n1` gave S1P4 agonist inactive, GALR2 antag 29, S1P3 antag inactive, GALR2 ag inactive, S1P4 antag 31, S1P4 antag cf 98 and S1P1 antag 81.
N#CCC(=O)N/N=C/c1cc(-c2ccccc2)n(-c2ccc(Cl)cc2)c1-c1ccccc1 was read as S1P4 agonist inactive, S1P3 antag inactive and S1P4 antag inactive.
`CS(=O)(=O)c1ccc(C(=O)Nc2ccc(N3CCOCC3)cc2)c(Cl)c1` gave S1P4 agonist inactive, S1P3 antag inactive and S1P4 antag inactive.
`Cc1ccc(S(=O)(=O)NCC(=O)NCc2ccncc2)cc1` gave S1P4 agonist inactive, GALR2 antag inactive, GALR2 ag inactive and S1P4 antag inactive.
`CN1c2ccccc2Oc2nnc(N3CCN(Cc4ccccc4)CC3)cc21` gave S1P4 agonist inactive, S1P3 antag inactive, S1P4 antag 33, S1P4 antag cf inactive and S1P1 antag inactive.
`CCOC(=O)COn1c(=O)c[n+]([O-])c2ccccc21` gave S1P4 agonist inactive, GALR2 antag inactive, S1P3 antag inactive, GALR2 ag inactive and S1P4 antag inactive.
Screening CN(C)/C=C/C(=O)c1cnc(-c2ccccc2)s1 returned S1P4 agonist inactive, S1P3 antag inactive, S1P4 antag 38.1, S1P4 antag cf inactive and S1P1 antag inactive.
For O=C(NCc1ccc(F)cc1)C(=O)NCC1OCCN1C(=O)c1ccc(Cl)cc1 (stereo not drawn) the results were S1P4 agonist inactive, GALR2 antag inactive, S1P3 antag inactive, GALR2 ag inactive and S1P4 antag inactive.
CN1CCN(c2nc3ccccn3c(=O)c2/C=C(\C#N)S(=O)(=O)c2ccc(Cl)cc2)CC1 was read as S1P4 agonist inactive, S1P3 antag inactive and S1P4 antag inactive.
Screening Clc1ccc(-c2cn3c(n2)-c2ccccc2C3)cc1Cl returned S1P4 agonist inactive, GALR2 antag inactive, S1P3 antag inactive, GALR2 ag inactive and S1P4 antag inactive.
For c1ccc2sc(NC3=NCN(CC4CCCO4)CN3)nc2c1 (stereo not drawn) the results were S1P4 agonist inactive, S1P3 antag inactive and S1P4 antag inactive.
Screening O=C(O)CC(Sc1n[nH]c(=S)s1)C(=O)O (stereo not drawn) returned S1P4 agonist inactive, S1P3 antag inactive and S1P4 antag inactive.
CCCCNC(=O)c1cc2ccccc2s1 was read as S1P4 agonist inactive, S1P3 antag inactive and S1P4 antag inactive.
`O=C(COC(=O)c1c2c(nc3ccccc13)/C(=C/c1ccco1)CC2)NC1CCCC1` gave S1P4 agonist inactive, GALR2 antag inactive, S1P3 antag inactive, GALR2 ag inactive and S1P4 antag inactive.
Screening Cc1ccc(C)c(C(=O)Cn2ncc(Cl)c(Cl)c2=O)c1 returned S1P4 agonist inactive, GALR2 antag inactive, GALR2 ag inactive, S1P4 antag 67, S1P4 antag cf 116 and S1P1 antag 59.
`COCCCNC(=O)c1ccc2c(=O)n(Cc3ccc(OC)cc3)c(=O)[nH]c2c1` gave S1P4 agonist inactive, S1P3 antag inactive and S1P4 antag inactive.
Screening CC1=CC(=O)C(C(C)C)=C/C1=N/OS(=O)(=O)c1ccccc1 returned S1P4 agonist inactive, S1P3 antag inactive, S1P4 antag 38.2, S1P4 antag cf 78.5 and S1P1 antag inactive.
O=C(Nc1nccs1)C(=O)c1c[nH]c2ccccc12 was read as S1P4 agonist inactive, GALR2 antag inactive, GALR2 ag inactive and S1P4 antag inactive.
`COC(=O)COc1ccc(S(=O)(=O)N2CCN(c3ccccc3F)CC2)cc1` gave S1P4 agonist inactive, GALR2 antag inactive, S1P3 antag inactive, GALR2 ag inactive, S1P4 antag 29, S1P4 antag cf inactive and S1P1 antag inactive.
CN1C(=O)/C(=C\C(=O)c2cccs2)c2ccccc21 was read as S1P4 agonist inactive, S1P3 antag inactive, S1P4 antag 40, S1P4 antag cf 97 and S1P1 antag 45.
For O=S(=O)(c1ccc(Cl)c(Cl)c1)c1snnc1-c1ccccc1 the results were S1P4 agonist inactive, GALR2 antag inactive, GALR2 ag inactive, S1P4 antag 56.0, S1P4 antag cf 114.4 and S1P1 antag 74.9.
For Cc1cc(C)c(C)c(OCc2nc(-c3cccnc3)no2)c1 the results were S1P4 agonist inactive, GALR2 antag inactive, S1P3 antag inactive, GALR2 ag inactive, S1P4 antag 30.0, S1P4 antag cf inactive and S1P1 antag inactive.

Screens from PubChem.
